Laboratory results taken from PubChem BioAssay (NCATS).
Inconclusive results are not listed. Entries that show only a call come without a potency. Calls of active or inactive are those of the source. The call rests on the fitted dose curve; in most records, active means well fitted curve in the direction sought with a large enough effect; inconclusive means small, poorly fitted or top-dose-only effect, or another doubt; inactive means no such curve, though single readings can be large; an effect the other way counts as inactive or inconclusive.

Experiment: BET inhibitor-based combinations targeting novel dependencies in MECOM-rearranged (r) AML: OCI-AML3 cell line (AID 2202232); further: nearly all actives have a fitted effect of over 35% in size
Details: CellTiter-Glo luminescence, 48 h; Potency: OCI-AML3 viability; series mostly up to 46 µM
In short: (§1)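 Readout: CellTiter-Glo luminescence. Exposure: 48 h, 11 concentrations, 500 cells/well. Metric: AUC and within-line Z-AUC after DMSO/empty-well normalization.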
Potency means the concentration at half of the fitted maximal effect.

Row | SMILES | Potency
1 | Nc1nc2ccc(OC(F)(F)F)cc2s1 | 20.9 µM (active)
2 | CCOC(=O)c1ncn2c1CN(C)C(=O)c1cc(F)ccc1-2 | inactive
3 | O=c1c(O)c(-c2ccc(O)c(O)c2)oc2cc(O)cc(O)c12 | inactive
4 | CN1CCN(CCCN2c3ccccc3Sc3ccc(C(F)(F)F)cc32)CC1 | 16.6 µM (active)
5 | CCOC(=O)C(C)(C)Oc1ccc(Cl)cc1 | inactive
6 | O=Nc1c(-c2c(O)[nH]c3cc(Br)ccc23)[nH]c2ccccc12 | 11.8 µM (active)
7 | NC(=O)OCC(COC(N)=O)c1ccccc1 | inactive
8 | OCCN1CCN(CCCN2c3ccccc3Sc3ccc(C(F)(F)F)cc32)CC1 | 18.6 µM (active)
9 | CCC(C)N(C)C(=O)c1cc2ccccc2c(-c2ccccc2Cl)n1 (stereo not drawn) | inactive
10 | NC(=O)c1cccc(N)c1 | inactive
11 | NC(=O)c1ccc2[nH]ccc2c1 | inactive
12 | O=C(c1ccccc1)c1ccc2n1CCC2C(=O)O (stereo not drawn) | inactive

Experiment: BET inhibitor-based combinations targeting novel dependencies in MECOM-rearranged (r) AML: MV-4-11 cell line (AID 2202233); further: nearly all actives have a fitted effect of over 45% in size
Details: MV-4-11 AML viability, CellTiter-Glo luminescence, 48 h; series mostly up to 46 µM
In short: (§2)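 Seeding density was 500 cells/well, and drug exposure lasted 48 hr under standard culture conditions. Read-out used CellTiter-Glo reagent with a 15 min room-temperature incubation before luminescence measurement; AUC and Z-AUC summarize the normalized responses.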

Row | SMILES | Potency
13 | O=c1[nH]cc(F)c(=O)[nH]1 | 6.61 µM (active)
14 | Nc1nc2ccc(OC(F)(F)F)cc2s1 | 23.5 µM (active)
15 | OC(CCN1CCCCC1)(c1ccccc1)C1CC2C=CC1C2 (stereo not drawn) | 23.5 µM (active)
16 | O=c1c(O)c(-c2ccc(O)c(O)c2)oc2cc(O)cc(O)c12 | inactive
17 | CCOC(=O)C(C)(C)Oc1ccc(Cl)cc1 | inactive
18 | O=Nc1c(-c2c(O)[nH]c3cc(Br)ccc23)[nH]c2ccccc12 | 0.263 µM (active)
19 | OCCN1CCN(CCCN2c3ccccc3Sc3ccc(C(F)(F)F)cc32)CC1 | 18.6 µM (active)
20 | NC(CO)C(=O)NNCc1ccc(O)c(O)c1O (stereo not drawn) | inactive
21 | NC(=O)c1cccc(N)c1 | inactive
22 | NC(=O)c1ccc2[nH]ccc2c1 | inactive
23 | NC(=NCc1ccccc1)NC(=O)c1nc(Cl)c(N)nc1N | 5.25 µM (active)
24 | O=C(c1ccccc1)c1ccc2n1CCC2C(=O)O (stereo not drawn) | inactive

Experiment: BET inhibitor-based combinations targeting novel dependencies in MECOM-rearranged (r) AML: HNT-34 cell line (AID 2202234); further: nearly all actives have a fitted effect of over 35% in size
Details: HNT-34 AML viability, CellTiter-Glo luminescence, 48 h; series mostly up to 46 µM
In short: as §2

Row | SMILES | Potency
25 | Nc1nc2ccc(OC(F)(F)F)cc2s1 | 16.6 µM (active)
26 | OC(CCN1CCCCC1)(c1ccccc1)C1CC2C=CC1C2 (stereo not drawn) | inactive
27 | CCOC(=O)c1ncn2c1CN(C)C(=O)c1cc(F)ccc1-2 | inactive
28 | CCOC(=O)C(C)(C)Oc1ccc(Cl)cc1 | inactive
29 | NC(=O)OCC(COC(N)=O)c1ccccc1 | inactive
30 | OCCN1CCN(CCCN2c3ccccc3Sc3ccc(C(F)(F)F)cc32)CC1 | 18.6 µM (active)
31 | CCC(C)N(C)C(=O)c1cc2ccccc2c(-c2ccccc2Cl)n1 (stereo not drawn) | inactive
32 | NC(CO)C(=O)NNCc1ccc(O)c(O)c1O (stereo not drawn) | inactive
33 | NC(=O)c1ccc2[nH]ccc2c1 | inactive
34 | NC(=NCc1ccccc1)NC(=O)c1nc(Cl)c(N)nc1N | 14.8 µM (active)
35 | O=C(c1ccccc1)c1ccc2n1CCC2C(=O)O (stereo not drawn) | inactive

Experiment: BET inhibitor-based combinations targeting novel dependencies in MECOM-rearranged (r) AML: UCSD-AML1 cell line (AID 2202235); further: nearly all actives have a fitted effect of over 40% in size
Details: UCSD-AML1 AML cells viability, CellTiter-Glo, 48 h; series mostly up to 46 µM
In short: as §2

Row | SMILES | Potency
36 | Nc1nc2ccc(OC(F)(F)F)cc2s1 | 26.3 µM (active)
37 | OC(CCN1CCCCC1)(c1ccccc1)C1CC2C=CC1C2 (stereo not drawn) | inactive
38 | CCOC(=O)c1ncn2c1CN(C)C(=O)c1cc(F)ccc1-2 | inactive
39 | O=c1c(O)c(-c2ccc(O)c(O)c2)oc2cc(O)cc(O)c12 | inactive
40 | CN1CCN(CCCN2c3ccccc3Sc3ccc(C(F)(F)F)cc32)CC1 | inactive
41 | COc1ccc(CCN(C)CCCC(C#N)(c2ccc(OC)c(OC)c2)C(C)C)cc1OC (stereo not drawn) | 16.6 µM (active)
42 | CCOC(=O)C(C)(C)Oc1ccc(Cl)cc1 | inactive
43 | CN(C)CCCN1c2ccccc2CCc2ccc(Cl)cc21 | inactive
44 | O=Nc1c(-c2c(O)[nH]c3cc(Br)ccc23)[nH]c2ccccc12 | 13.2 µM (active)
45 | NC(=O)OCC(COC(N)=O)c1ccccc1 | inactive
46 | OCCN1CCN(CCCN2c3ccccc3Sc3ccc(C(F)(F)F)cc32)CC1 | inactive
47 | CCC(C)N(C)C(=O)c1cc2ccccc2c(-c2ccccc2Cl)n1 (stereo not drawn) | inactive
48 | NC(CO)C(=O)NNCc1ccc(O)c(O)c1O (stereo not drawn) | inactive
49 | NC(=O)c1cccc(N)c1 | inactive
50 | NC(=O)c1ccc2[nH]ccc2c1 | inactive
51 | NC(=NCc1ccccc1)NC(=O)c1nc(Cl)c(N)nc1N | inactive
52 | O=C(c1ccccc1)c1ccc2n1CCC2C(=O)O (stereo not drawn) | inactive

Experiment: BET inhibitor-based combinations targeting novel dependencies in MECOM-rearranged (r) AML: AML-191 cell line (AID 2202236; further: nearly all actives have a fitted effect of over 35% in size)
Details: AML-191 viability, CellTiter-Glo luminescence, 48 h; series mostly up to 46 µM
In short: as §1

Row | SMILES | Potency
53 | OC(CCN1CCCCC1)(c1ccccc1)C1CC2C=CC1C2 (stereo not drawn) | inactive
54 | CCOC(=O)c1ncn2c1CN(C)C(=O)c1cc(F)ccc1-2 | inactive
55 | CCOC(=O)C(C)(C)Oc1ccc(Cl)cc1 | inactive
56 | O=Nc1c(-c2c(O)[nH]c3cc(Br)ccc23)[nH]c2ccccc12 | 14.8 µM (active)
57 | NC(=O)OCC(COC(N)=O)c1ccccc1 | inactive
58 | OCCN1CCN(CCCN2c3ccccc3Sc3ccc(C(F)(F)F)cc32)CC1 | 29.5 µM (active)
59 | CCC(C)N(C)C(=O)c1cc2ccccc2c(-c2ccccc2Cl)n1 (stereo not drawn) | inactive
60 | NC(=O)c1cccc(N)c1 | inactive
61 | NC(=O)c1ccc2[nH]ccc2c1 | inactive
62 | NC(=NCc1ccccc1)NC(=O)c1nc(Cl)c(N)nc1N | 20.9 µM (active)
63 | O=C(c1ccccc1)c1ccc2n1CCC2C(=O)O (stereo not drawn) | inactive
